We go through three compounds from PubChem BioAssay (EPA / NIEHS).

Active and inactive are the calls of the source. Rule for the calls: active = hit-call score of the fitted dose curve at least 0.9, where 1 is the maximum; inactive = score below 0.9.

One assay can be described thus: CCTE_Harrill_HTTr_Viability_MCF7: CCTE's 6-hour Cell Viability Assessment for the High-Throughput Transcriptomics (HTTr) Platform, in MCF-7 cells cultured in DMEM + 10% fetal bovine serum, Harrill Lab (AID 2284010). The procedure, abridged:
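Propidium iodide exclusion, imaged by high-content analysis, gauged viability after a six-hour exposure across eight concentrations. Cells were MCF-7 grown in DMEM with 10% fetal bovine serum; fits run in both directions against DMSO.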
Regarding `CCCCc1c(C)nc(NCC)[nH]c1=O`, the result was inactive.
Same read-out and setting: to `CCCN(CC1CC1)c1c([N+](=O)[O-])cc(C(F)(F)F)cc1[N+](=O)[O-]` belongs “inactive”; to `O=CC=Cc1ccccc1`, “inactive”.

A short description of another assay: CCTE_Harrill_HTTr_Apoptosis_MCF7: CCTE's 6-hour Apoptosis Assessment for the High-Throughput Transcriptomics (HTTr) Platform, in MCF-7 cells cultured in DMEM + 10% fetal bovine serum, Harrill Lab (AID 2284011). The procedure, abridged:
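Read-out: CellEvent Caspase 3/7 Green signal by high content imaging, gain-of-signal indicating apoptosis. MCF-7 cells, DMEM + 10% FBS, eight-point dilution series, 6 h exposure. Curves fitted bidirectionally relative to DMSO negative control.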
Take `CCCCc1c(C)nc(NCC)[nH]c1=O`: the result was inactive.
For the compound `CCCN(CC1CC1)c1c([N+](=O)[O-])cc(C(F)(F)F)cc1[N+](=O)[O-]`, the result was inactive.
With `O=CC=Cc1ccccc1`, the outcome was inactive.
